Inhibition data for 37 compounds are collected here from PubChem BioAssay AID504710 (Sanford-Burnham Center for Chemical Genomics, 2011).

Values without a mark were called inactive. Activity calls are given as the source filed them.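 The calls were made as follows: active = inhibition reaching about 16% in any single replicate (limit read from the data); inactive = the rest.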

Broadly, the inhibition is the change of the read-out against control, counted positive when it falls.

In the experiment the target is Hexokinase HKDC1 (Homo sapiens) (UniProt Q2TB90). The experiment can be described thus: compounds lowering human HKDC1 activity – biochemical, single concentration, confirmation (AID 504710). Conditions: recombinant HKDC1, G6PDH/diaphorase/resazurin fluorescence; at 20 µM; stronger effect = higher value. (The colour change of resazurin is a common sign of viable cells or microbes.)
Hexokinase HKDC1 (Homo sapiens), sequence (Q2TB90 whole entry, looked up): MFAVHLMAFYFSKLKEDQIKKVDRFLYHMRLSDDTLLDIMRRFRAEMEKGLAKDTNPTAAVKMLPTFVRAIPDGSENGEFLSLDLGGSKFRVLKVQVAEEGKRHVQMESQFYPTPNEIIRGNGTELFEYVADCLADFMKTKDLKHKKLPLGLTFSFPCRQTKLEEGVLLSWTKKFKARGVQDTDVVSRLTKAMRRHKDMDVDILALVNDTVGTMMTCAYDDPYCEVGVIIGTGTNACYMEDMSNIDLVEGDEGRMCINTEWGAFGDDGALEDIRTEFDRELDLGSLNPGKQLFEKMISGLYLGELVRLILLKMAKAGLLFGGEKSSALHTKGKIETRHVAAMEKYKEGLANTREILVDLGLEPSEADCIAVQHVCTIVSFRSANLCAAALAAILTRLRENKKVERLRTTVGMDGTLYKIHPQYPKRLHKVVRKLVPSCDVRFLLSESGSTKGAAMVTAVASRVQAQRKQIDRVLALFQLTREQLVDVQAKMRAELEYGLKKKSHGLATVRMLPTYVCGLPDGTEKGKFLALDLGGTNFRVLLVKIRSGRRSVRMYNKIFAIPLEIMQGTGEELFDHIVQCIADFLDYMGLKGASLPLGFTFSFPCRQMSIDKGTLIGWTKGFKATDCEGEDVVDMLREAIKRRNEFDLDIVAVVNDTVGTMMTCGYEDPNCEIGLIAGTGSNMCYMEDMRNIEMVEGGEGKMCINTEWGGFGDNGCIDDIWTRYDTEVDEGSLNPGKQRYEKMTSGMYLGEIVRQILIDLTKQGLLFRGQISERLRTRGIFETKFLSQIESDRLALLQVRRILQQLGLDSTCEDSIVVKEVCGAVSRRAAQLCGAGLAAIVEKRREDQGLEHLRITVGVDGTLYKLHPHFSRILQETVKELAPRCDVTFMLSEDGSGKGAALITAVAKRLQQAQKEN
Consider `COc1ccc(S(=O)(=O)Nc2ccc(O)c3ccccc23)cc1`, for which the inhibition was 51.2% (active).
For the compound `CCOC(=O)c1c(C)[nH]c(C2=NNC(=Nc3ccccc3OC)SC2)c1C`, the inhibition was -86.4%.
Turning to `COc1ccc(OC)c2[nH]c(=O)c(CCNC(=O)c3cc4ccccc4o3)cc12`, the inhibition is 59.6% (active).
To `CCOC(=O)C1=C(Cc2ccc(F)cc2)C(=O)c2ccccc2C1=O` belongs 59.2% (active).
Take `CC(=O)C1=C(c2cccc([N+](=O)[O-])c2)N(C(C)=O)n2c(C)nnc2S1`: the inhibition was -387%.
For `O=C1C=CC(=O)c2c(O)c(CO)c(CO)c(O)c21` the value was 39.3% (active).
To `O=C1NC(=S)N/C1=C/c1cc2c(cc1[N+](=O)[O-])OCO2` belongs -36.6%; to `COc1ccc(C2=NNC(=Nc3cc(S(=O)(=O)N(C)C)ccc3C)SC2)c(OC)c1`, -120%; to `C=CCn1nc([N+](=O)[O-])nc1Sc1cccc2cccnc12`, -52.4%.
As for `CCCc1nc2oc3c(NCC4CCCO4)ncnc3c2c2c1COC(C)(C)C2` (configuration not stated), the inhibition was 28.9% (active).
As to `Cc1ccc(SC2=C(Sc3ccc(C)cc3)C(=O)c3ccccc3C2=O)cc1`, the inhibition was 69% (active).
For `O=C(O)c1ccc(N=Cc2c(O)ccc3ccccc23)cc1` the value was 43% (active); for `Cc1nc([N+](=O)[O-])c(Br)n1Cc1ccc(Cl)c(Cl)c1`, 53.8% (active); for `CC(=O)N(C1=C(Cl)C(=O)c2ccccc2C1=O)c1ccc(C(=O)O)cc1`, 64.4% (active).
To `O=C(/C=C/c1cccs1)Nc1scc(-c2ccccc2)c1C(=O)O` belongs 58.2% (active).
For `O=C1C(Cl)=C(NCCc2ccccc2)C(=O)c2ccccc21` the value was 59.5% (active); for `O=C1C=C(N2CCCCC2)c2ccccc2C1=O`, 86.1% (active).
For the compound `COc1ccc(NC(=O)Cc2c[nH]c3ccccc23)cc1S(=O)(=O)N1CCCCC1`, the inhibition was -35.1%.
To `CC(NC1=CC(=O)c2cccnc2C1=O)C(O)c1ccccc1` (configuration not stated) belongs 43.3% (active).
In the case of `CCOc1ccc(-n2c(C)cc(C(=O)CCl)c2C)cc1`, the inhibition was 28.5% (active).
For `Fc1ccccc1N=C1NN=C(c2ccccc2)CS1` the value was -53.4%; for `O=C(O)[C@@H](c1ccccc1)N1Cc2ccccc2C1=O`, 43.8% (active); for `Cc1[nH]n(-c2ccccc2)c(=O)c1/C=N/Nc1nncc(-c2ccccc2)n1`, -60.6%.
To `COc1ccccc1C1=NNC(=Nc2cccc(S(=O)(=O)N(C)C)c2)SC1` belongs -177%.
As for `NS(=O)(=O)c1ccc(N=Nc2c(=O)[nH]n3c(=O)c4c([nH]c23)CCCC4)cc1`, the inhibition was 72.5% (active).
For `COc1ccc(-n2c(C)cc(C(=O)CCl)c2C)cc1` the value was 34.3% (active).
For `O=[N+]([O-])c1ccc(NN=Cc2ccc(O)cc2O)nc1`, the inhibition was 50.8% (active).
As for `Cc1cc(C2=NNC(=Nc3ccc(S(=O)(=O)N4CCOCC4)cc3)SC2)c(C)n1C`, the inhibition is -46.6%.
As to `CCOc1ccc(/C=C2/SC(=S)N(CCC(=O)Nc3ccc(C(=O)O)cc3)C2=O)cc1`, the inhibition was -41.5%.
To `Oc1ccc(/C=N/Nc2ncc(Br)cn2)c(O)c1` belongs 44.6% (active).
For the compound `CCn1cc(C(=O)NCc2ccc3c(c2)OCO3)c2cc(OC)c(OC)cc2c1=O`, the inhibition is 45.9% (active).
Take `Clc1cccc(N=C2NN=C(c3ccc4c(c3)OCCO4)CS2)c1`: the inhibition is -99.6%.
Regarding `COc1cc2c(cc1OC)-c1cc(NCc3ccccn3)nc(=O)n1CC2`, the inhibition is 54% (active).
To `Cc1ccc(S(=O)(=O)/N=C2\C=C(Nc3cccc(C(=O)O)c3)C(=O)c3ccccc32)cc1` belongs 79.9% (active).
To `NC(=O)C1CCN(C2=C(Cl)C(=O)c3ccccc3C2=O)CC1` belongs 73% (active); to `Cc1nc(COC(=O)c2cc(O)c3ccccc3c2O)cs1`, 39.5% (active).
For `Cc1[nH]c2ccccc2c1C1=CC(=O)C=CC1=O` the value was 52.9% (active).
